The source of these data is PubChem BioAssay.

Test [1] deals with XIP peptide (Xip251-270) binding. In words: XIP fragment 251-270 binding compounds – biochemical, small-molecule microarray, fluorescence 635/667 nm, 0.1 µg/mL protein, primary screen (AID 1182). The following applies: fluorescent protein binding, 635 nm, higher = more signal, called active from +8 up or from −8 down.
A further test relates to XIP peptide (Xip251-270). Kind of test: compounds binding XIP fragment 251-270 – biochemical, small-molecule microarray, fluorescence 635/667 nm, 0.5 µg/mL protein, primary screen (AID 1183). The following applies: fluorescence 635 nm, higher = more signal.
The nature of test [2]: blood-stage malaria parasite viability loss – strain 3D7, DAPI fluorescence, 100 nL, primary screen (AID 1184).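 Note: parasites grown inside human red blood cells in medium with human serum.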 The following applies: P. falciparum 3D7 growth, 3 d, higher = more signal.
Test [3] addresses Homeobox protein Hox-A13 (Mus musculus) (UniProt Q62424). Kind of test: disruptors of Hoxa13 oligonucleotide interaction – biochemical, fluorescence polarization, labeled oligonucleotide, primary screen (AID 1185). The following applies: Hoxa13:DNA binding, 15 min, higher = more signal, called active from +8 up or from −8 down. On the technique in general: Fluorescence polarisation rises when a labelled molecule tumbles more slowly, as on binding a larger partner.

A short description of test [4]: blockers of DNA damage checkpoint Chk1 activation – imaging, HeLa, hydroxyurea, phospho-Chk1 antibody, percent positive cells, primary screen (AID 1186). The following applies: hydroxyurea-induced phospho-Chk1 immunofluorescence imaging, higher = more signal.
Test [5] is described as follows: blockers of DNA damage checkpoint Chk1 activation – imaging, HeLa, hydroxyurea, phospho-Chk1 nuclear intensity, primary screen (AID 1187). The following applies: hydroxyurea-induced phospho-Chk1 immunofluorescence imaging, higher = more signal.

Calls of active or inactive are those of the source. Unless noted, the rule behind the calls is not given here.

Chain of Homeobox protein Hox-A13 (Mus musculus) (Q62424 whole entry, looked up): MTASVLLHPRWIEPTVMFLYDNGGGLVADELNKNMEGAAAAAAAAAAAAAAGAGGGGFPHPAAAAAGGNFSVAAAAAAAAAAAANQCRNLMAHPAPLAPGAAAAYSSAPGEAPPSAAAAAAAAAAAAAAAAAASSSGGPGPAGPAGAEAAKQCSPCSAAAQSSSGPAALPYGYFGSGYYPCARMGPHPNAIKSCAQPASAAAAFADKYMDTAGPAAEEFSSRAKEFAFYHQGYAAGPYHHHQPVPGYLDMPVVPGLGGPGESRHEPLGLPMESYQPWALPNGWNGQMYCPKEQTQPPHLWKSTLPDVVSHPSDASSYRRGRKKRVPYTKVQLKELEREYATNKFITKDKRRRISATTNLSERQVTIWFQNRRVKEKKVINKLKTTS

For the compound `CC(C)[Si]1(C(C)C)O[C@@H](c2ccccc2)c2cc(C3CC3)nc(-c3ccc(Oc4ccccc4)cc3)c21`, the values for the composite z-score (in test [1]; in the test on XIP peptide (Xip251-270)) were -0.732 (inactive) and -0.736, respectively. Moreover, the z-score in test [2] is -1.45; in test [3], 0.0985 (inactive); in test [4], -0.446 (inactive); in test [5] it was 0.661 (inactive).
As to `O=C1O[C@H](c2ccccc2)[C@H](c2ccccc2)N2[C@H]1[C@@H](C(=O)NC[C@H](O)c1ccccc1)[C@]1(C(=O)Nc3ccc(C#CC4=CCCCC4)cc31)[C@H]2c1ccc(OCCO)cc1`, the composite z-score in test [1] was 1.21 (inactive); in the test with XIP peptide (Xip251-270), 0.658. Moreover, the z-score in test [2] was -0.435; in test [3] it was 3.43 (inactive); in test [4], -0.22 (inactive); in test [5], -0.301 (inactive).
Turning to `COc1ccc(CCNC(=O)[C@@]2(c3ccc([N+](=O)[O-])cc3)CC(=O)N(C(C)C)[C@@H]2c2ccc(CO)cc2)cc1`, the composite z-score in test [1] is 1.25 (inactive); in the test with XIP peptide (Xip251-270), -0.904. Also, the z-score in test [2] was -0.303; in test [3], -3.03 (inactive); in test [4], -0.322 (inactive); in test [5], -0.0259 (inactive).
For the compound `CC(C)[Si](OCCCNS(=O)(=O)c1ccc(Br)cc1)(C(C)C)C(C)C`, the composite z-score was -0.0972 (inactive) in test [1] and 0.195 in the test with XIP peptide (Xip251-270). The z-score in test [2] is -1.12; in test [3], -0.361 (inactive); in test [4], -0.672 (inactive); in test [5], -1.01 (inactive).
As for `C=CCN1C(=O)[C@@]2(O[C@@H](CCn3cc([C@H](O)c4ccccc4)nn3)[C@H]([Si](C)(C)c3ccc(OC)cc3)[C@H]2C)c2cc(N3CCOC3=O)ccc21`, the figures for the composite z-score (in test [1]; in the test with XIP peptide (Xip251-270)) were 0.0505 (inactive) and -0.52, respectively. Further, the z-score in test [2] was -2.71; in test [3], -4.69 (inactive); in test [4], -1.49 (inactive); in test [5] it was -1.43 (inactive).
Consider `COC(=O)Cn1c(C(=O)N2CCCC2)cc2c1C[C@H]1CN(C(=O)c3ccccc3)[C@@](Cc3ccccc3)(C(=O)OC)[C@@H]21`, for which the composite z-score was 0.564 (inactive) in test [1] and 0.535 in the test with XIP peptide (Xip251-270). Further, the z-score was -0.252 in test [2], -4.99 (inactive) in test [3], -1.29 (inactive) in test [4] and -0.687 (inactive) in test [5].
As for `C=C(COC)/C(=C/C[C@@H](OC(C)=O)c1cccc(OCCO)c1)c1cc(C(=O)OC)ccc1OC`, the results for the composite z-score (in test [1]; in the test on XIP peptide (Xip251-270)) were -0.496 (inactive) and -0.5, respectively. Also, the z-score was -2.56 in test [2], -4.24 (inactive) in test [3], -0.8 (inactive) in test [4] and -0.95 (inactive) in test [5].
In the case of `COc1cc(CO)cc(I)c1O[C@H]1C=C(C(=O)NCCO)C[C@@H](NCCc2c[nH]c3ccccc23)[C@@H]1O`, the results for the composite z-score (in test [1]; in the test on XIP peptide (Xip251-270)) were -0.26 (inactive) and 0.0826, respectively. For the same compound, the z-score is -3 in test [2], -7.08 (inactive) in test [3], -0.925 (inactive) in test [4] and -0.879 (inactive) in test [5].
Regarding `C=CCC(OC(C)=O)[C@@H]1[C@@H](N(Cc2ccc(-c3ccccc3)cc2)C(=O)c2ccc(-c3ccccc3)cc2)c2cc(OCCCO)ccc2N1C(=O)Cc1ccc(OC)cc1` (stereo partly specified), the composite z-score in test [1] was 0.195 (inactive); in the test with XIP peptide (Xip251-270) it was -0.126. Further, the z-score was -0.314 in test [2], -1.31 (inactive) in test [3], -0.282 (inactive) in test [4] and -0.47 (inactive) in test [5].
For the compound `COC(=O)c1c(CC[C@@H](CO)NC(=O)N[C@H](Cn2cc(-c3cncn3C)nn2)C(C)C)oc(C(C)=O)c1C(=O)OC`, the values for the composite z-score (in test [1]; in the test with XIP peptide (Xip251-270)) were 1.88 (inactive) and -0.0139, respectively. Further, the z-score in test [2] is -2.19; in test [3] it was 3.03 (inactive); in test [4] it was -0.139 (inactive); in test [5] it was 0.233 (inactive).
In the case of `CCOC(=O)C[C@H]1[C@H](OC(=O)Cc2ccc3c(c2)OCO3)[C@@H](NC(=O)c2ccc3ccccc3c2)c2cc(OCCCO)ccc2N1C(=O)Cc1ccc(OC)cc1`, the results for the composite z-score (in test [1]; with XIP peptide (Xip251-270)) were 1.46 (inactive) and 0.737, respectively. For the same compound, the z-score in test [2] was -0.415; in test [3], -2.03 (inactive); in test [4], 0.407 (inactive); in test [5], 0.668 (inactive).
For `COC(=O)C[C@H]1O[C@]2(C(=O)N(Cc3ccccc3)c3ccc(I)cc32)[C@@H](C)[C@@H]1[Si](C)(C)c1ccc(OC)cc1`, the composite z-score was -0.0923 (inactive) in test [1] and -0.0988 in the test with XIP peptide (Xip251-270). Moreover, the z-score in test [2] is -3.07; in test [3], 1.04 (inactive); in test [4] it was -0.504 (inactive); in test [5], -0.584 (inactive).
For `CCCC=C(CCC)[C@@H](NS(=O)(=O)c1ccc(C(F)(F)F)cc1)c1ccc(-c2ccccc2)cc1`, the composite z-score in test [1] is 0.14 (inactive); with XIP peptide (Xip251-270), 0.0936. Also, the z-score was -0.334 in test [2], -1.61 (inactive) in test [3], -0.208 (inactive) in test [4] and -0.144 (inactive) in test [5].
In the case of `CCOC(=O)C[C@H]1[C@H](OC(=O)c2cc3ccccc3oc2=O)[C@@H](NC(=O)c2ccc3ccccc3c2)c2cc(OCCCO)ccc2N1C(=O)c1ccc2ccccc2n1`, the composite z-score is 0.227 (inactive) in test [1] and -0.333 in the test with XIP peptide (Xip251-270). Besides, the z-score is -1.6 in test [2], -1.06 (inactive) in test [3], -0.0364 (inactive) in test [4] and 0.034 (inactive) in test [5].
Regarding `COc1ccc([Si](C)(C)[C@H]2[C@H](CCO)O[C@@]3(C(=O)N(Cc4ccccc4)c4ccc(N5C(=O)c6cccc7cccc5c67)cc43)[C@@H]2C)cc1`, the composite z-score in test [1] is 1.25 (inactive); in the test on XIP peptide (Xip251-270), 0.353. Also, the z-score is -2.48 in test [2], 0.2 (inactive) in test [3], -1.01 (inactive) in test [4] and -0.207 (inactive) in test [5].
On to `Cc1ccc(S[C@]2(C(=O)NC3CC3)CC(=O)N(Cc3cc(C(F)(F)F)cc(C(F)(F)F)c3)[C@@H]2c2ccc(CO)cc2)cc1`, for which the composite z-score is 0.503 (inactive) in test [1] and -0.0124 with XIP peptide (Xip251-270). Moreover, the z-score is -0.442 in test [2], -2.7 (inactive) in test [3], -0.144 (inactive) in test [4] and -0.0725 (inactive) in test [5].
